Most compounds without a hit are left out; they make up all but 10% or so of the library.
GPT2 inh: inhibitors of human GPT2 alanine aminotransferase | Q8TD30 | Recombinant GPT2, coupled pyruvate oxidase/HRP Amplex Red fluorescence | Potency, µM (top dose mostly 57.7 µM), most hits filed as inhibitors | 0.25% of 100,000 active | AID 1671188; further: nearly all actives have a fitted effect of over 60% in size
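GPT2 10ng/uL, a-KG 250uM, L-Ala 2mM, HEPES pH7.5 + 0.0001% Tween; 30 min RT. Then Amplex mix (PO/HRP/ThPP), 30 min RT dark, fluorescence. AOA 50uM used as positive control.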
3T3 cytotox: NIH 3T3 cell cytotoxicity | NIH 3T3 viability, CellTiter-Glo ATP luminescence, 48-72 h | Potency, µM (top dose mostly 96.7 µM), actives largely listed as inhibitors | 4.3% of 94,000 active; further: nearly all actives have a fitted effect of over 55% in size
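Viability of NIH 3T3 cells after 48 or 72 hr compound treatment at 37 °C was assessed by CellTiter-Glo, with luminescence imaged following a 10 min room-temperature step.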
HEK cytotox: cytotoxic compounds in HEK 293 cells; HEK 293 viability, ATP luminescence (CellTiter-Glo), 48-72 h; Potency, µM (titrated, usually from 115 µM), hits mostly inhibitors; 6.6% of 94,000 active; AID 1345083; further: nearly all actives have a fitted effect of over 60% in size
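250 HEK 293 cells/well; compound by pintool; incubated 48 or 72 hr at 37 degree Celsius; CellTiter-Glo added, 10 min RT, luminescence imaged.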
NPR1 antag: blocks ANP-stimulated signaling of human Npr1 receptor. P16066. Potency, µM (series often up to 46.3 µM), actives largely listed as inhibitors. 1.6% of 76,000 active. HEK293 hNpr1 GloSensor cGMP, ANP-stimulated luminescence. AID 1347048; calls by dose curve; further: nearly all actives have a fitted effect of over 60% in size
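HEK293 cells stably expressing human Npr1 and cGMP GloSensor pGS-40F, loaded 2 h with 2% GloSensor reagent, given compound 30 min at room temperature. Luminescence read before and 20 min after 0.1 nM hNppA.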
FLuc inh: blocks purified firefly luciferase enzyme activity. 2.5% of 76,000 active. AID 1347043. Potency, µM (titrated, usually from 115 µM), actives largely listed as inhibitors. purified P. pyralis luciferase, luminescence, biochemical; further: nearly all actives have a fitted effect of over 65% in size
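Biochemical qHTS: compound (6-point titration) added to 10uM D-luciferin plus 10uM ATP in Tris acetate pH 7.5 buffer with Mg, Tween-20 and BSA, then purified enzyme at 10nM; light output imaged.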
Npr1 antag conf: confirmation of human Npr1 natriuretic peptide receptor antagonists; HEK293 hNpr1 cGMP GloSensor luminescence, ANP-stimulated; 76% of 1,400 active; Potency, µM (top dose mostly 57.6 µM), hits mostly inhibitors; AID 1347044; shares compounds with NPR1 antag; calls by dose curve; further: nearly all actives have a fitted effect of over 70% in size
Npr2 selectivity: selectivity test of Npr1 antagonists against human Npr2; HEK293 hNpr2 GloSensor cGMP luminescence, CNP-stimulated; 67% of 1,400 active; Potency, µM (doses to about 57.6 µM), hits mostly inhibitors; shares compounds with NPR1 antag; calls by dose curve; further: nearly all actives have a fitted effect of over 70% in size
FLuc inh counter: inhibits firefly luciferase, false Npr1 antagonist flag; purified FLuc enzyme, luminescence, Km substrate; Potency, µM (highest dose often 57.6 µM), usual class: inhibitors; shares compounds with NPR1 antag; 0.7% of 1,400 active
GloSensor cGMP: counter-screen for Npr1 antagonists: GloSensor control cell line; AID 1347051; shares compounds with NPR1 antag; HEK293 GloSensor cGMP, SNP-stimulated, luminescence; Potency, µM (highest dose often 57.6 µM), actives largely listed as inhibitors; 69% of 1,400 active; calls by dose curve; further: nearly all actives have a fitted effect of over 70% in size
Hits are given with their value; - = inactive; ? = inconclusive; . = no result shown; [ ] = dose if it differs, or a comment. Unless noted, the call rests on the fitted dose curve; in most records, active means well fitted curve in the direction sought with a large enough effect; inconclusive means small, poorly fitted or top-dose-only effect, or another doubt; inactive means no such curve, though single readings can be large; an effect the other way counts as inactive or inconclusive.

SMILES | GPT2 inh | 3T3 cytotox | HEK cytotox | NPR1 antag | FLuc inh | Npr1 antag conf | Npr2 selectivity | FLuc inh counter | GloSensor cGMP
Cc1nc2cccnc2n1CC1CCCN(S(=O)(=O)c2ccc(CC(C)C)cc2)C1 (centres undefined) | - | ? | 32µM | 13µM | - | 22µM | 24µM | - | 22µM
CCCc1ccc2oc(C(=O)N(CC)Cc3ccncc3)c(C)c2c1 | - | ? | 25µM | 13µM | - | 19µM | 19µM | - | 17µM
CCOc1ccccc1C(=O)N1CCC2(CC1)NC(=O)N(Cc1ccccc1)C2=O | - | - | - | - | - | . | . | . | .
Cc1ccc(C2Cn3nnc(-c4noc(-c5ccoc5)n4)c3CO2)cc1 (centres undefined) | - | - | - | ? | - | ? | ? | - | -
O=C(c1ccccc1)N1CCC2(CC1)N=C(c1ccc(Br)cc1)NO2 | - | ? | ? | 16µM | - | 27µM | ? | - | ?
COc1ccc(-c2noc(CC3CCN(C(=O)c4ccc(OC)c(OC)c4)CC3)n2)cc1 | - | ? | ? | 3.5µM | - | 6.9µM | 6.9µM | - | 5.4µM
CCOc1ccc(CN2CCN(c3nc4ccccc4o3)CC2CCO)cc1 (centres undefined) | -[11.5 µM] | - | 35.5µM | 14.1µM | - | 21.7µM | 24.3µM | - | 21.7µM
COc1ccc(CCNC(=O)C2CCN(c3nccc(Nc4ccc(C)cc4)n3)CC2)cc1 | - | ? | ? | . | . | . | . | . | .
CNC(=O)c1cc(C2CC2)nc2c1c(C1CCCN1C(=O)C1CC1)nn2C (centres undefined) | . | - | - | . | . | . | . | . | .
COc1ccccc1CC(=O)N1CCCc2ncc(C(=O)Nc3nc(C)cs3)cc21 | - | ? | ? | - | - | . | . | . | .
COc1ncccc1-c1cc(C(=O)NCC2CCOCC2)c2c(c1)ncn2C | ? | ? | - | - | - | . | . | . | .
O=C(Cc1cccc(Cl)c1)NC1CCCN(c2ccc3nnc(C4CC4)n3n2)C1 (centres undefined) | . | - | - | . | . | . | . | . | .
O=C(Cc1ccccc1Cl)N1CCC(Cc2nc(-c3ccc(F)cc3)no2)CC1 | - | ? | ? | 15.8µM | - | 12.2µM | 15.3µM | - | 10.9µM
CSc1cccc(NC(=O)C2CCCN(c3cnc4nc(C)c(C)nc4c3)C2)c1 (centres undefined) | - | - | - | - | - | . | . | . | .
C=CCOC(=O)C1=C(C)N=C2SC=C(CC(=O)N3CCCC3)N2C1c1cccc(OC)c1OC (centres undefined) | - | - | - | - | - | . | . | . | .
Cc1cc(C)c(S(=O)(=O)N2CC(c3nc(-c4ccncc4)no3)C2)c(C)c1 | - | ? | 44.7µM | 14.1µM | - | 24.3µM | 21.7µM | - | 21.7µM
CN(C)c1cccc(-c2cnc3[nH]cc(CC(=O)N4CCOCC4)c3c2)c1 | - | ? | 79µM | 32µM | - | 22µM | 28µM | ? | 25µM
Cc1ccccc1-c1cnc2[nH]cc(CC(=O)N3CCOCC3)c2c1 | - | - | 112µM | 2.82µM | - | 2.8µM | 4.44µM | - | 2.22µM
CC(=O)N1CCC(N2CCN3C(=O)N(c4ccccc4)C[C@H]3C2)CC1 | - | - | - | - | - | . | . | . | .
Cc1nc(N2CCC(C(=O)NC3CCc4ccccc43)CC2)cc(C(F)(F)F)n1 (centres undefined) | - | ? | ? | ? | - | 22µM | 19µM | - | 17µM
COC(=O)C1=C(C)N=C2SC=C(CC(=O)Nc3ccc(OC)cc3)N2C1c1cccc(OC)c1 (centres undefined) | - | ? | ? | - | - | . | . | . | .
CNC(=O)c1cccc(-c2cnc3[nH]cc(CC(=O)N(C)c4ccccc4)c3c2)c1 | - | 20µM | 45µM | 28µM | - | 35µM | 35µM | - | 40µM
COc1cc(OC)cc(C(=O)N2CCCN(c3cc(-c4ccc(Br)cc4)[nH]n3)CC2)c1 | - | 32µM | 40µM | 11µM | - | 24µM | 22µM | - | 27µM
COc1cccc(N2CCN(c3nc(C(=O)NCc4cccc(C)c4)cs3)CC2)c1 | - | ? | ? | 13µM | - | 12µM | 11µM | - | 12µM
COc1cccc(CN2CCCC(Cc3ncc(C)n3Cc3ccc(F)cc3)C2)c1 (centres undefined) | - | ? | ? | . | . | . | . | . | .
SMILES | GPT2 inh | 3T3 cytotox | HEK cytotox | NPR1 antag | FLuc inh | Npr1 antag conf | Npr2 selectivity | FLuc inh counter | GloSensor cGMP
COc1ccc(OC2CCN(C(C)=O)CC2)c(C(=O)NC(C)Cc2cccs2)c1 (centres undefined) | - | ? | - | - | - | . | . | . | .
COc1ccc(C(=O)N2CCC(Cc3nc(-c4ccc(F)cc4)no3)CC2)c(C)c1 | - | ? | ? | 1.4µM | - | 1.5µM | 2.2µM | - | 1.7µM
COCc1nc(-c2ccc(OC3CN(C(=O)NCc4ccc(OC)cc4)C3)cc2)no1 | - | ? | - | ? | - | 24µM | ? | - | 19µM
O=C(Nc1ccc(Oc2ccccc2)cc1)O[C@@H]1CO[C@H]2[C@@H]1OC[C@@H]2Nc1nccc(-c2cccs2)n1 | - | - | - | - | - | . | . | . | .
COc1ccccc1Nc1ncc2c(n1)CN(C(=O)c1ccccc1)CCN2 | - | ? | ? | 32µM | - | 40µM | ? | - | 40µM
O=C(CN1C(=O)NC(c2ccc(Cl)cc2)C2=C1COC2=O)Nc1ccc(Br)cc1F (centres undefined) | - | 28µM | 35µM | ? | - | 24µM | ? | - | 27µM
O=C(Nc1ccc(Cl)cc1)c1cc2n(n1)CC(c1ccc3c(c1)OCO3)OC2 (centres undefined) | - | ? | ? | 13µM | - | 24µM | 22µM | - | 22µM
CCOC(=O)[C@H]1[C@@H](O)C(=O)N(Cc2ccccc2)C12CCN(C(=O)c1cccs1)CC2 | . | ? | - | . | . | . | . | . | .
O=C1NC(=NC2CCCC2)C2(CCCN(Cc3cccnc3)C2)N1c1cc(F)cc(F)c1 (centres undefined) | ? | 25.1µM | - | . | . | - | - | - | -
O=C(c1ccccc1)N1CCNc2cnc(Nc3cccc(F)c3)nc2C1 | - | ? | ? | 13µM | - | 13µM | 18µM | - | 16µM
COc1cccc(NC(=O)c2ccc(-c3nnc4ccc(NC(=O)C5CCC5)cn34)cc2)c1 | - | - | - | ? | - | 24.3µM | ? | - | 21.7µM
COc1cc(OC)cc(C(=O)N2CCCN(c3cc(-c4ccc(F)cc4)[nH]n3)CC2)c1 | - | - | ? | - | - | . | . | . | .
Cc1ccc(CNC(=O)c2ccc3c(c2)CN(C2CCC2)CCO3)cc1 | - | - | - | - | - | . | . | . | .
